The list is not random: actives were taken first. Their share in the collection is about 3.8%.
FGF22 binding: FGF22 (human) thermal shift binding. recombinant FGF22 thermal shift, SYPRO orange fluorescence; percent of sucrose octasulfate shift, DMSO zero. 1.5% of 340,000 active. activity (Tm shift, normalised), % at 9.99 µM;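 active = mean Tm shift, scaled 0 neutral to 100 positive control, at about 1.3% or above, every replicate too, limit read from the data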
Target sequence (Q9HCT0 whole entry, looked up): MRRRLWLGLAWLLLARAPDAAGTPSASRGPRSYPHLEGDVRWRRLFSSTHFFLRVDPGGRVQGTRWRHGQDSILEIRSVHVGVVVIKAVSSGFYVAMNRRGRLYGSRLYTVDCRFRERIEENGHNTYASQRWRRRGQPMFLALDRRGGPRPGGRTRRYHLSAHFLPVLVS
ADAM10 inh: inhibitors of human ADAM10; 0.62% of 370,000 active; AID 720582; inhibition, % at 7 µM; recombinant ADAM10, EDANS/DABCYL FRET peptide cleavage, 3 h;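 active = inhibition above a per-campaign cutoff equal to the mean of compounds falling between control-based bounds plus 3 SD, cut at about 20% in these data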;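 also: 0% = DMSO wells while the 100% control is not disclosed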
Ecoli rRNA inh: selective bacterial rRNA inhibition in E. coli; E. coli WT GFP vs humanized-ribosome RFP mutants, fluorescence, 24 h; hits give low values; DMSO median 0, no signal -100; GFP signal change (wild-type ribosome), % (concentration not given with the values); 1.6% of 350,000 active; AID 720706;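 active = significant combined selectivity score with lowered wild-type GFP, culture density cut under 30%, mutant RFP and density less affected; inactive = any of these conditions unmet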
ADAM17 inh: inhibitors of human ADAM17; recombinant ADAM17, EDANS/DABCYL FRET peptide cleavage; inhibition, % at 6.95 µM; P78536; AID 720648; 0.83% of 370,000 active;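 active = inhibition above the mean of compounds lying between control limits plus 3 SD, set per campaign, cut at about 8.5% in these data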;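 also: 0% = DMSO-only wells as the low control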
proKLK7 act: proKLK7 (human) activation, primary screen; P49862; purified proKLK7, EDANS-DABCYL substrate fluorescence; 100% is mature enzyme control, 0% vehicle; activation, % at 7 µM; 0.9% of 370,000 active;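 active = activation above the mean of all tested compounds plus 3 SD, computed per campaign excluding outliers beyond control limits, cut at about 13% in these data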
Target sequence (P49862 whole entry, looked up): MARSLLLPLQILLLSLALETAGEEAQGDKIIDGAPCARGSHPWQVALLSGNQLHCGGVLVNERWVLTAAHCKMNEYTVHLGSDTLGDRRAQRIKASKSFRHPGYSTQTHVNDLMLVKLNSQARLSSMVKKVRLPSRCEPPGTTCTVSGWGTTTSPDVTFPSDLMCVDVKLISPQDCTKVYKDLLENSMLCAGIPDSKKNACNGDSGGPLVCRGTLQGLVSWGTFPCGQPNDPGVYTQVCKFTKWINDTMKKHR
Numbers without * were called inactive; i = inactive; nt = no result given.

SMILES	FGF22 binding	ADAM10 inh	Ecoli rRNA inh	ADAM17 inh	proKLK7 act
CO[C@@H]1CN(C)C(=O)c2ccc(NC(=O)C3CC3)cc2OC[C@@H](C)N(Cc2nccs2)C[C@H]1C	-0.1	nt	-2.2	nt	nt
COc1ccc(S(=O)(=O)N(C)C[C@H]2Oc3ccc(NC(=O)Nc4ccc(C(F)(F)F)cc4)cc3C(=O)N([C@H](C)CO)C[C@@H]2C)cc1	0.2	29.1*	2.6	11.5*	0.8
CC(C)NC(=O)Nc1ccc2c(c1)CC(=O)N([C@@H](C)CO)C[C@H](C)[C@@H](CN(C)C(=O)Nc1ccc(C(F)(F)F)cc1)O2	0.0	nt	4.2	nt	nt
O=C(N/N=C/c1ccc[nH]1)c1ccccc1OCc1ccccc1Cl	43.2*	-8.2	-34.4	-5.2	0.0
CNS(=O)(=O)c1cccc(C(=O)OCC(=O)c2c(N)n(C)c(=O)n(C)c2=O)c1	0.1	-2.6	-1.6	-6.7	-0.1
CO/N=C/C(C(C)=O)C(=O)Nc1ccc(Cl)cc1Cl (centres undefined)	43.1*	1.3	3.9	0.0	-0.2
Cn1nc2c(c1C(=O)N1CCCC(C(=O)c3cc(F)ccc3F)C1)CCCC2 (centres undefined)	43.4*	1.7	1.0	-1.8	0.1
Oc1ccc(/C=N/N=C/c2ccc(O)cc2)cc1	66.5*	2.8	4.8	-3.6	-12.2
C/C=C/c1ccc(OCc2cc(=O)n3cc(C)ccc3n2)c(OC)c1	0.3	-15.2	-7.4	-7.6	0.6
C/C=C/c1ccc([C@H]2[C@@H](CO)N3CCCCN(C(=O)Nc4cc(F)ccc4F)C[C@@H]23)cc1	-0.3	nt	-2.4	nt	nt
CC(C)C[C@H](NC(=O)c1[nH]cnc1C(=O)N[C@@H](Cc1ccccc1)C(=O)OC(C)(C)C)C(=O)OC(C)(C)C	-0.8	7.2	9.6	-1.5	-0.2
OC1CCN(c2c3c(nc4cc(-c5cccc(F)c5)nn24)CCCC3)CC1	0.0	-65.0	-18.5*	-10.1	1.0
C[C@@H]1CN([C@@H](C)CO)C(=O)c2cccc(NS(=O)(=O)c3cccs3)c2O[C@H]1CN(C)C(=O)Nc1ccccc1	nt	nt	2.7	nt	nt
CC(C)(C)c1ccc(OCCNC(=O)Cc2ccc(F)cc2)cc1	1.6*	5.8	nt	-5.5	0.3
CCCn1c(C)cc(C(=O)COc2ccc(-c3nnco3)cc2)c1C	43.2*	-8.9	-3.3	-2.5	-0.2
Cc1cc(C)n2nc(C(=O)OCC(=O)c3c[nH]c4ccccc34)nc2n1	43.8*	1.2	2.0	-0.3	-0.5
O=C(C[C@H]1C=C[C@@H](NS(=O)(=O)c2ccc(F)cc2)[C@H](CO)O1)NCCN1CCCCC1	0.1	nt	0.9	nt	nt
Cc1[nH]c2ccc(F)cc2c1CCN(Cc1ccco1)C(=S)NC(C)(C)C	43.1*	0.6	-2.5	1.5	0.4
CN1C(=O)c2cc(NC(=O)C3CC3)ccc2OC[C@H]2O[C@@H](CC(=O)NCc3cccc(F)c3)CC[C@@H]21	-0.4	nt	-0.2	nt	nt
Cc1cc(NC(=O)CSc2nc3ccccc3c(=O)n2Cc2ccccc2)no1	nt	1.2	nt	-2.3	0.1
O=C(c1ccc(C(F)(F)F)cc1)C1CCCN(Cc2cccn2-c2ncccn2)C1 (centres undefined)	43.1*	0.2	-4.6	-0.6	0.8
CCOC(=O)c1c(NC(=S)Nc2ccc(OCC)cc2)sc2c1CCN(C)C2	nt	-19.8	10.4	-5.4	2.8
O=C(COC(=O)c1ccc([N+](=O)[O-])o1)NC1CCCC1	-0.2	-3.2	-3.7	-0.6	0.0
COc1ccc(C(=O)COc2ccc3ccc(=O)oc3c2)c(OC)c1	0.1	-289.4	1.9	-107.3	-6.8
CC(=O)c1cc(Cl)ccc1OC(=O)c1ccco1	nt	3.5	nt	-6.9	-0.3
SMILES	FGF22 binding	ADAM10 inh	Ecoli rRNA inh	ADAM17 inh	proKLK7 act
COc1cccc(CNC(=O)C[C@H]2CC[C@@H](NS(=O)(=O)c3ccccc3OC)[C@@H](CO)O2)c1	-0.1	nt	0.4	nt	nt
Cc1cc(C)c(C)c(S(=O)(=O)NC(C(=O)O)C(C)C)c1C (centres undefined)	43.2*	4.4	4.2	3.4	0.4
NC(=O)NC(c1ccc(Cl)cc1)c1ccccc1Cl (centres undefined)	-0.1	5.6	-34.7*	-0.6	0.4
Cc1ccc(NC(=O)CN2C(=O)S/C(=C\c3cc(C)n(-c4ccc(C(=O)O)cc4)c3C)C2=O)cc1	44.1*	-3.6	-51.9	-1.7	0.6
COc1ccc(-c2cc(-c3cc(F)ccc3O)[nH]n2)cc1OC	0.4	14.0	-33.3*	1.2	1.8
OCCC1CN(Cc2cccc3nccnc23)CCN1Cc1ccc(F)c(F)c1 (centres undefined)	43.6*	-3.1	nt	-2.3	0.0
C/C(=N\NC(N)=O)c1ccc(-n2ccnc2)cc1	0.2	-4.4	-15.9*	1.1	0.4
CCc1ccc(C2C3=C(CCCC3=O)OC3=C2C(=O)CCC3)cc1	43.1*	-1.6	nt	-2.5	-0.3
CC(=O)O/N=C/c1c(Cl)n(C)c2ccccc12	43.6*	-2.7	-2.1	-3.0	-0.3
COc1ccc(/C=N/NC(=O)C(=O)NCc2cccnc2)cc1OC	nt	-6.8	nt	-4.0	-0.6
COc1ccc(S(=O)(=O)N(C)C[C@@H]2Oc3c(NC(=O)Nc4ccc5c(c4)OCO5)cccc3C(=O)N([C@H](C)CO)C[C@H]2C)cc1	-0.4	nt	-3.0	nt	nt
O=C(Nc1ccccc1)N1C[C@@H]2[C@H](c3ccccc31)[C@@H](CO)N2C(=O)c1ccccn1	-1.6	nt	0.3	nt	nt
COc1ccc(C(=O)N=c2sccn2C)cc1	0.4	-5.3	-4.4	-3.8	0.7
CCCn1nc2cc(C(=O)NCc3ccc(OC(F)(F)F)cc3)ccc2c1OCC	43.0*	i	-8.1	-200.3	-12.3
S=C(c1ccc(Br)cc1)N1CCN(Cc2ccccc2)CC1	0.1	1.9	-22.1*	-2.8	-0.5
Cc1ccc(NC(=O)COC(=O)CN2C(=O)C3CCCCC3C2=O)cc1S(=O)(=O)N1CCOCC1 (centres undefined)	nt	-7.5	nt	0.1	-0.4
C[C@H](CO)N1C[C@H](C)[C@H](CN(C)C(=O)Nc2ccc(F)cc2)Oc2ccc(NC(=O)Nc3ccc(C(F)(F)F)cc3)cc2CC1=O	1.2*	nt	-1.5	nt	nt
COc1ccc(-n2c(C)c(C(C)=O)c3cc(OC(C)=O)ccc32)cc1	nt	-1.6	-23.6*	-1.5	0.5
COc1ccc2c3c(n(C)c2c1)[C@H](CO)N(Cc1ccc2c(c1)OCO2)CC31CN(C)C1	nt	nt	1.5	nt	nt
C[C@@H]1CCCCO[C@@H](CN(C)Cc2ccc3c(c2)OCO3)[C@H](C)CN([C@@H](C)CO)C(=O)c2cc(NC(=O)NC3CCCCC3)ccc2O1	-0.2	nt	0.9	nt	nt
S=C1SCN(Cc2cccnc2)CN1Cc1ccccc1	-0.3	-1.3	-29.1*	-1.2	-0.7
Cc1ccc(CNC(=O)CCCC(=O)Nc2cc(C)on2)cc1	43.1*	10.5	7.6	-1.1	-0.2
C[C@@H]1CCCCO[C@H](CN(C)C(=O)Nc2ccc(C(F)(F)F)cc2)[C@@H](C)CN([C@H](C)CO)C(=O)c2cc(NS(=O)(=O)c3cn(C)cn3)ccc2O1	1.5*	nt	2.6	nt	nt
C[C@H](CO)N1C[C@H](C)[C@H](CN(C)CC2CCCCC2)Oc2ccc(NS(C)(=O)=O)cc2C1=O	-0.2	nt	4.7	nt	nt
O=C(C[C@H]1C[C@@H]2c3cc(NC(=O)C4CCOCC4)ccc3O[C@@H]2[C@H](CO)O1)NCc1ccccn1	-0.2	nt	2.6	nt	nt

High-throughput results deposited in PubChem by several laboratories.
